One sequence from publication PMC7862700, “An all-to-all approach to the identification of sequence-specific readers for epigenetic DNA modifications on cytosine” can be followed below.

Assay in all cases: DAPPL (digital affinity profiling via proximity ligation, sequencing); 10 mM Tris-HCl pH 7.5, 50 mM NaCl, 1 mM DTT, 4% glycerol, room temperature, 30 min; GST-TFs on glutathione beads, 16-mer random dsDNA library, 0.1% formaldehyde crosslink after washing; high values mean tight binding
What all share (settings): protein: recombinant; tags: N-terminal GST; dsDNA, one strand shown

The target in one assay is T1, FLI1 (Homo sapiens, UniProt Q01543 1-452).
T1 sequence: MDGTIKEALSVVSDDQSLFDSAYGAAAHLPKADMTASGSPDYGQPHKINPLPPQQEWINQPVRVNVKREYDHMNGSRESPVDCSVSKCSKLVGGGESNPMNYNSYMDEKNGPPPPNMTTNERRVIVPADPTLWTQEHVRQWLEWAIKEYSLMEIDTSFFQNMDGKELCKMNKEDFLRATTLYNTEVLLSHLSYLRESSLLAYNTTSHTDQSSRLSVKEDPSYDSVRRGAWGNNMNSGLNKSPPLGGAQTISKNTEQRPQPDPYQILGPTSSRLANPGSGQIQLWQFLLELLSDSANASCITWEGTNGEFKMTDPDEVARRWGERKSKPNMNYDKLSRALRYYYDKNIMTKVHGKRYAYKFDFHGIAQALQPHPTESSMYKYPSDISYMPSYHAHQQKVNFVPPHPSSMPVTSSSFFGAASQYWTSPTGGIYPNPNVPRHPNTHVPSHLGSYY
In short, it runs like this: (§1)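 Beads coated with glutathione captured GST-fused human transcription factors that had been expressed in yeast, and the factors were then given DNA barcodes and pooled with a tag-only sample. The pools were incubated with 200 nmole of a random double-stranded 16-mer DNA library in Tris/NaCl/DTT/glycerol buffer for 30 min at room temperature, washed, crosslinked with 0.1% formaldehyde and proximity-ligated with BsaI/T4 ligase at 37 °C for 1 h. PCR amplification and Illumina NextSeq500 sequencing came last. Binding signal is each hexamer's read frequency for a factor divided by its frequency for the tag-only sample.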

The target of the next assay is T2, ELK1 (Homo sapiens, UniProt P19419 1-428).
T2 sequence: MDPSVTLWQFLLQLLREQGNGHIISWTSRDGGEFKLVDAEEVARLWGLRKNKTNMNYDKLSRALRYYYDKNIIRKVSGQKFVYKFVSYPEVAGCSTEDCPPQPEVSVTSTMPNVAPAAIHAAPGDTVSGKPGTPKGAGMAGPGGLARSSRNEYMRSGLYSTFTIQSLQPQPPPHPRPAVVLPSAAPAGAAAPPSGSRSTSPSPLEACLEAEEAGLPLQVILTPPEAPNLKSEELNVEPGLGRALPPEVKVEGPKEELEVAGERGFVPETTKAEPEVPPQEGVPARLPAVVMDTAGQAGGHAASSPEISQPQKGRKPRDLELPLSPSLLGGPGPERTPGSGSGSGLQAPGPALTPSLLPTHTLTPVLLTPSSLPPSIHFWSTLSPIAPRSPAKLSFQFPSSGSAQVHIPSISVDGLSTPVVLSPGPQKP
In short, it runs like this:
as §1

The target in another assay is T3, GABPA (Homo sapiens, UniProt Q06546 1-454).
T3 sequence: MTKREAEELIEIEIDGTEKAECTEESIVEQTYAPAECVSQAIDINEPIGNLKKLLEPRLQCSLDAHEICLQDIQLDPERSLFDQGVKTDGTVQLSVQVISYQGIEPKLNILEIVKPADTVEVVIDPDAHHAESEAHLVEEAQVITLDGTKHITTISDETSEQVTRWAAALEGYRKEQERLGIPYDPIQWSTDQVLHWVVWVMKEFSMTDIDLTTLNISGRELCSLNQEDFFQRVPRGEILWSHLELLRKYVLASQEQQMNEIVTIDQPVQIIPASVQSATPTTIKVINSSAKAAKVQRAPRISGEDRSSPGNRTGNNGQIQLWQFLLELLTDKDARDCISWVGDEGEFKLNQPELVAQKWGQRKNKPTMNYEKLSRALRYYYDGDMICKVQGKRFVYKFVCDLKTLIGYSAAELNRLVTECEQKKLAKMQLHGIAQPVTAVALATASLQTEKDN
In short, it runs like this:
as §1

The target of another assay is T4, ERG (Homo sapiens, UniProt P11308 1-479).
T4 sequence: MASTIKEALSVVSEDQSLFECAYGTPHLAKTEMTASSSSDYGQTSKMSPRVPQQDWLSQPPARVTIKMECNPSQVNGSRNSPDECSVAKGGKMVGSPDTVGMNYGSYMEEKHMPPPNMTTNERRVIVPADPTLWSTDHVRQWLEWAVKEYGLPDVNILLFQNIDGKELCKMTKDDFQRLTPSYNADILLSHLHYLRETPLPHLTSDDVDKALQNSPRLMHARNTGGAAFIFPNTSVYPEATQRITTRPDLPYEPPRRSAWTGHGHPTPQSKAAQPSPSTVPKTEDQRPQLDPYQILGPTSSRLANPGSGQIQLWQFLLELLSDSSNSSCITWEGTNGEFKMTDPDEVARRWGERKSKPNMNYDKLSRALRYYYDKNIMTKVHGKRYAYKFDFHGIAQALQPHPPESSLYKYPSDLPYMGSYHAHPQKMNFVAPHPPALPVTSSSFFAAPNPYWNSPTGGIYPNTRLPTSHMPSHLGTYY
The essentials:
as §1

Another assay has as its target ELF1 (Homo sapiens, UniProt P32519 1-619). The essentials: as §1
For another assay, the target named is T5, EHF (Homo sapiens, UniProt Q9NZC4 1-300).
T5 sequence: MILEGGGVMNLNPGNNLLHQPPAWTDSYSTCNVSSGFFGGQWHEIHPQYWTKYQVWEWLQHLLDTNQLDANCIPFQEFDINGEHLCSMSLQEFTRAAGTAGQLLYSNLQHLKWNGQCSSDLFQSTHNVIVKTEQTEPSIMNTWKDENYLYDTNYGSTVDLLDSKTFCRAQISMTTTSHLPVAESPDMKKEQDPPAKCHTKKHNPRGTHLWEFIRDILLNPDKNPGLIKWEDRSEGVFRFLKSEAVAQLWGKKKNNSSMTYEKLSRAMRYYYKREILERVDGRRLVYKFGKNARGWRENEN
In short, it runs like this: as §1

A further assay deals with SPIB (Homo sapiens, UniProt Q01892 1-262). The essentials: as §1
SPIB, sequence (Q01892 whole entry): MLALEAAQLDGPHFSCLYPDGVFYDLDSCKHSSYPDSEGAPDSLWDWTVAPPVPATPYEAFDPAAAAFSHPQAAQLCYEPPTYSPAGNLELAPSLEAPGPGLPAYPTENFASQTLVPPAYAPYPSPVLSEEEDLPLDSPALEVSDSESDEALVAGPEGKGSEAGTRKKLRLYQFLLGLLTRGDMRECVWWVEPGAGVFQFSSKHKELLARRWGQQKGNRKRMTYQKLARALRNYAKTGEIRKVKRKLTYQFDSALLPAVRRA
For another assay, the target named is T6, ELK3 (Homo sapiens, UniProt P41970 1-407).
T6 sequence: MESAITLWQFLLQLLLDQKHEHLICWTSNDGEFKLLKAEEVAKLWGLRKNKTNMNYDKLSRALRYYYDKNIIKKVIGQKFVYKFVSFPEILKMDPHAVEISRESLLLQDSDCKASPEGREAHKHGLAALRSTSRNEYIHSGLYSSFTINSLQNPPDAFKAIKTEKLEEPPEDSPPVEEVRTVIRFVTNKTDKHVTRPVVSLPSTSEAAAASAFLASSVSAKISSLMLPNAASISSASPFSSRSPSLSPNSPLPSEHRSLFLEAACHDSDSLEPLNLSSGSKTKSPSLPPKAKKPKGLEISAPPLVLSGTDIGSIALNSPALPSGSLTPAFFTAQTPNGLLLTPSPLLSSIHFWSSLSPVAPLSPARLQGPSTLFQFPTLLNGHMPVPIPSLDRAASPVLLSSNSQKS
The essentials:
as §1

In the next assay the target is T7, FEV (Homo sapiens, UniProt Q99581 1-238).
T7 sequence: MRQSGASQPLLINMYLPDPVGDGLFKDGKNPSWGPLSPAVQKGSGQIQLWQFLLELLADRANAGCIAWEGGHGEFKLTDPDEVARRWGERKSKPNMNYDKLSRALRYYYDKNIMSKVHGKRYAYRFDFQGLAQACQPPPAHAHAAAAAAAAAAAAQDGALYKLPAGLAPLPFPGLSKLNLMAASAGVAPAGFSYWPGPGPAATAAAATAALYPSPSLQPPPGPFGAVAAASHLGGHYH
The essentials:
as §1

The next assay addresses ETV5 (Homo sapiens, UniProt P41161 1-510). In short, it runs like this: as §1
The next assay addresses T8, SPIC (Homo sapiens, UniProt Q8N5J4 1-248).
T8 sequence: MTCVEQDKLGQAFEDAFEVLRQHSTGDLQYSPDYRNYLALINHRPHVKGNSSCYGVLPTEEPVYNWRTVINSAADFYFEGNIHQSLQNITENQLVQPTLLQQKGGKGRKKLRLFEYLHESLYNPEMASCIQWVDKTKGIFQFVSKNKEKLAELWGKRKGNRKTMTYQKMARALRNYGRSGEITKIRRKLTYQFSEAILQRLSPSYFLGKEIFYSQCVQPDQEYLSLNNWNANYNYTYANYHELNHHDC
The essentials:
as §1

For another assay, the target named is ELF4 (Homo sapiens, UniProt Q99607 1-663). The essentials:
as §1

Another assay addresses ETV1 (Homo sapiens, UniProt P50549 1-477). In short, it runs like this: as §1
The target of another assay is T9, ERF (Homo sapiens, UniProt P50548 1-548).
T9 sequence: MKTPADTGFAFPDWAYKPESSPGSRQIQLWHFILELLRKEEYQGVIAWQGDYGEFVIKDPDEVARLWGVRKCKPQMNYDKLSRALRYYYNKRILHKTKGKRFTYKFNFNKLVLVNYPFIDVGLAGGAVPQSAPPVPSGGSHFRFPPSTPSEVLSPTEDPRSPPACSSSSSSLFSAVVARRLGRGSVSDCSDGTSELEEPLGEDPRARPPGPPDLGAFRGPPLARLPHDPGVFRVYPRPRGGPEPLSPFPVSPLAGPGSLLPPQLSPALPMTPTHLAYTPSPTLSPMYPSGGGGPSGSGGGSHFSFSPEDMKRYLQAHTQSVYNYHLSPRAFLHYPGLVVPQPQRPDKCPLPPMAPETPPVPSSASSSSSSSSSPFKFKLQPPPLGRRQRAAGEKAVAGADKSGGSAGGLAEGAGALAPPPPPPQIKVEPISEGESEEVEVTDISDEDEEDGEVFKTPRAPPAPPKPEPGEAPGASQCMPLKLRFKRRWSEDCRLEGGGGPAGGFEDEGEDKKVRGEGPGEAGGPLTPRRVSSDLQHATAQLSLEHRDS
In short, it runs like this: as §1

For another assay, the target named is T10, ETV3L (Homo sapiens, UniProt Q6ZN32 1-361).
T10 sequence: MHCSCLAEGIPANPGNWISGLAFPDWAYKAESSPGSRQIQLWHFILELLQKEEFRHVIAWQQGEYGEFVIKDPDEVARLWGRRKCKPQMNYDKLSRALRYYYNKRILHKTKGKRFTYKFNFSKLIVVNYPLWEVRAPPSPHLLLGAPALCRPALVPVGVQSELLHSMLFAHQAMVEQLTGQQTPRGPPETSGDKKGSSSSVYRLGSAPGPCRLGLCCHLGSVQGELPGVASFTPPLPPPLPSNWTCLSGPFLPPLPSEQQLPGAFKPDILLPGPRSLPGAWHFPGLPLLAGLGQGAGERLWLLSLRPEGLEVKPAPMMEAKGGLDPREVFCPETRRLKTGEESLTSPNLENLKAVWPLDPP
The essentials: as §1

The target of a further assay is T11, ETS2 (Homo sapiens, UniProt P15036 1-469).
T11 sequence: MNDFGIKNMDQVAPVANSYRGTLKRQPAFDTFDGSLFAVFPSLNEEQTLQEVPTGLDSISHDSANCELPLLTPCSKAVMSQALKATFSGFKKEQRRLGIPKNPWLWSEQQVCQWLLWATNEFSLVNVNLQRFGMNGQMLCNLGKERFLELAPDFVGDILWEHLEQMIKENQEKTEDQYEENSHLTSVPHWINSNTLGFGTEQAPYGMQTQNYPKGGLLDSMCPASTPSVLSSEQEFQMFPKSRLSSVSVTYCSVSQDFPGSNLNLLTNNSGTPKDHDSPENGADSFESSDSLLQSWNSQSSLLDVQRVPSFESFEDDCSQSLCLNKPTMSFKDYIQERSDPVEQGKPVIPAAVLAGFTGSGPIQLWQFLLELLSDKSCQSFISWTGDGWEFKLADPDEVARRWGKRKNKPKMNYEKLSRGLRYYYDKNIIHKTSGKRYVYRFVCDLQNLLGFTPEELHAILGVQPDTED
The essentials:
as §1

For another assay, the target named is T12, ELF5 (Homo sapiens, UniProt Q9UKW6-2 1-255).
T12 sequence: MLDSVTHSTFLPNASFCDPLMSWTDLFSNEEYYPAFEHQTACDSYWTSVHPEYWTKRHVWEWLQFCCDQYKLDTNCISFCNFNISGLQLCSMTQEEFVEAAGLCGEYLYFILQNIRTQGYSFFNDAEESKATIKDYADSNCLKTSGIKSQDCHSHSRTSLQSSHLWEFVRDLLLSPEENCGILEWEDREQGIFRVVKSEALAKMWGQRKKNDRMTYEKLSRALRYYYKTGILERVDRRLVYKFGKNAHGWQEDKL
In short, it runs like this:
as §1

A further assay has as its target T13, ETV3 (Homo sapiens, UniProt P41162-2 1-143).
T13 sequence: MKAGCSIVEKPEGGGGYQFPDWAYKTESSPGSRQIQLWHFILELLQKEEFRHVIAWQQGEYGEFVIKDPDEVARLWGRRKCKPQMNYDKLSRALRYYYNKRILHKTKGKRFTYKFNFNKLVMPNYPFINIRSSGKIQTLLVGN
The essentials: as §1

The next assay deals with ETV6 (Homo sapiens, UniProt P41212 1-452). The essentials:
as §1

ETV1, sequence (P50549 whole entry): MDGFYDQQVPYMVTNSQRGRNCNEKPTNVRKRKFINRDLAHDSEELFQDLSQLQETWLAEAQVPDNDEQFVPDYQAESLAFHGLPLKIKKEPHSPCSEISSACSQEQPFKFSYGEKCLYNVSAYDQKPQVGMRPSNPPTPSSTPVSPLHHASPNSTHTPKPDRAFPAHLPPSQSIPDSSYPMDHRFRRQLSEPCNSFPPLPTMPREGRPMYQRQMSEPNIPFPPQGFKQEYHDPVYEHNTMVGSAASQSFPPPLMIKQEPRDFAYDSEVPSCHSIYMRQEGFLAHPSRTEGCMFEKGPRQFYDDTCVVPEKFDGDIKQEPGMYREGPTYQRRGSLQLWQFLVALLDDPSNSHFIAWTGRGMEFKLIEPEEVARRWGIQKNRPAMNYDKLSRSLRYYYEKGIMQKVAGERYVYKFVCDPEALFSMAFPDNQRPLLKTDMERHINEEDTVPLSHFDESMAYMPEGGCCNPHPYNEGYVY
ETV5, sequence (P41161 whole entry): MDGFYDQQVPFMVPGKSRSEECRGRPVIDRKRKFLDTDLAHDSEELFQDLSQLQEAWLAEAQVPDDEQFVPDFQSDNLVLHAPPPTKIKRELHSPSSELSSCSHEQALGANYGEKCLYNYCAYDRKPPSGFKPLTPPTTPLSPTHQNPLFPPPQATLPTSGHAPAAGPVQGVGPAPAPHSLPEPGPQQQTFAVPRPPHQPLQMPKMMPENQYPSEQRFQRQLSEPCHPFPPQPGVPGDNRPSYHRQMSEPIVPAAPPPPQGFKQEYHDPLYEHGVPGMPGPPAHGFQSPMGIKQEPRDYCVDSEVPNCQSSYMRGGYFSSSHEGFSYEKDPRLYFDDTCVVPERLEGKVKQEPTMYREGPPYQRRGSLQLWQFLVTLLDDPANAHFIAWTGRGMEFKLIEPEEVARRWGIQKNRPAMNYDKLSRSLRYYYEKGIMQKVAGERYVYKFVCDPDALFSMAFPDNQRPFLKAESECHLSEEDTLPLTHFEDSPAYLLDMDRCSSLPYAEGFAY
ELF1, sequence (P32519 whole entry): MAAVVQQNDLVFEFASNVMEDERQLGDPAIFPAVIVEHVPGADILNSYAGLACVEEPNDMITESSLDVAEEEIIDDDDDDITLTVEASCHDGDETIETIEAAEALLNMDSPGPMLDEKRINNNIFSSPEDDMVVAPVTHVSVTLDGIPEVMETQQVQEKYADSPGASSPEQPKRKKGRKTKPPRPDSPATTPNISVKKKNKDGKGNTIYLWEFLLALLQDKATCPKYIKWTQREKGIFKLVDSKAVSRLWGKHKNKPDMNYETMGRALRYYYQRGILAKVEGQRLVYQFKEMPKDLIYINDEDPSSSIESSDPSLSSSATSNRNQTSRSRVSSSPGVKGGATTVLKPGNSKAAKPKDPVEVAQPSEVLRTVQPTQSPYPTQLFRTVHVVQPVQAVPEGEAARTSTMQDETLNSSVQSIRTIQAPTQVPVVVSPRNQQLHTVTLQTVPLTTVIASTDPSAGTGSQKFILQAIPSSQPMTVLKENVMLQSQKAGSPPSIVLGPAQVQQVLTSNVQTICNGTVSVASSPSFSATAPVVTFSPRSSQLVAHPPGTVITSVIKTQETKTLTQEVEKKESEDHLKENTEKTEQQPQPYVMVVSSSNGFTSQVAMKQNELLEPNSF
ELF4, sequence (Q99607 whole entry): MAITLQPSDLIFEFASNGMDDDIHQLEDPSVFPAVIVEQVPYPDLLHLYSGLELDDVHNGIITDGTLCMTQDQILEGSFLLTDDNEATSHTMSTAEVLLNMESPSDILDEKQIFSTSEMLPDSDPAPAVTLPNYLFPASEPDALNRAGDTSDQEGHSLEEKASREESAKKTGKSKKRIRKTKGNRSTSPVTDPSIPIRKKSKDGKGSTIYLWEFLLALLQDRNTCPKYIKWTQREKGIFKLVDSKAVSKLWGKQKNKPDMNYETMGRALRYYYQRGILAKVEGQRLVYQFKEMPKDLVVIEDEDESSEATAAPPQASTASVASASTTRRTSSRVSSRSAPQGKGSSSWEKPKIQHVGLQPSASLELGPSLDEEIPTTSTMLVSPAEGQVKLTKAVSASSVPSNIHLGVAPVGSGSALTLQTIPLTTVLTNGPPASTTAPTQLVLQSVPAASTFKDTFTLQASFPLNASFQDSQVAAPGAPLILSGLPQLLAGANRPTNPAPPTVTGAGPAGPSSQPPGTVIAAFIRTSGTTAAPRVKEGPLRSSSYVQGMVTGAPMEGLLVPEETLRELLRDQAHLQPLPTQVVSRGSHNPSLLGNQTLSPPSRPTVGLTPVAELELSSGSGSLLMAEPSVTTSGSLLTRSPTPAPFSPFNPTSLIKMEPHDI
ETV6, sequence (P41212 whole entry): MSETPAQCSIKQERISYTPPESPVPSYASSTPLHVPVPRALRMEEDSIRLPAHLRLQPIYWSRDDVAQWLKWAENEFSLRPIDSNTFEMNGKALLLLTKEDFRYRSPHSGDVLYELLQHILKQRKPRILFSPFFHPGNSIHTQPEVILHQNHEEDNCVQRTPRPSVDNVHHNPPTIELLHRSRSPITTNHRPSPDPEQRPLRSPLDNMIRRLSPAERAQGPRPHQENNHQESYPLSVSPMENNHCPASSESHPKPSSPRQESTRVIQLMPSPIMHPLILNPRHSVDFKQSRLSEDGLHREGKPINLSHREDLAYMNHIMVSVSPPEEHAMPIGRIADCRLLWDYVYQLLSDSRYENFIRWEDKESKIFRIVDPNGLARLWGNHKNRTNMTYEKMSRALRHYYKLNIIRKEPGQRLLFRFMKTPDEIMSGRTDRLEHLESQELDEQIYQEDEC

GCAACC: the binding signal with FLI1 is 1.06 fold enrichment (6-mer frequency, TF over GST control); with ELK1, 1.07 fold enrichment (6-mer frequency, TF over GST control); with GABPA, 1.06 fold enrichment (6-mer frequency, TF over GST control); with ERG it was 1.04 fold enrichment (6-mer frequency, TF over GST control); with ELF1, 1.13 fold enrichment (6-mer frequency, TF over GST control); with EHF it was 1.11 fold enrichment (6-mer frequency, TF over GST control). In addition, the binding signal in the assay with SPIB was 1.04 fold enrichment (6-mer frequency, TF over GST control); with ELK3, 1.09 fold enrichment (6-mer frequency, TF over GST control); with FEV, 1.17 fold enrichment (6-mer frequency, TF over GST control); with ETV5, 1.04 fold enrichment (6-mer frequency, TF over GST control); with SPIC, 1.09 fold enrichment (6-mer frequency, TF over GST control); with ELF4, 1.03 fold enrichment (6-mer frequency, TF over GST control). Further, the binding signal in the assay with ETV1 was 1.02 fold enrichment (6-mer frequency, TF over GST control); with ERF, 1.1 fold enrichment (6-mer frequency, TF over GST control); in the assay with ETV3L, 1.03 fold enrichment (6-mer frequency, TF over GST control); with ETS2, 1.03 fold enrichment (6-mer frequency, TF over GST control); with ELF5, 1.02 fold enrichment (6-mer frequency, TF over GST control); with ETV3, 1.02 fold enrichment (6-mer frequency, TF over GST control). The binding signal in the assay with ETV6 is 1.02 fold enrichment (6-mer frequency, TF over GST control).
